# Test results as given in PubChem BioAssay (EPA / NIEHS).
# Results filed as inconclusive are left out. Active and inactive are the calls of the source. How the source made its calls, unless noted: active means hit-call score of the fitted dose curve at least 0.9, where 1 is the maximum; inactive means score below 0.9.
# Columns and labels:
# [1] = CCTE_Deisenroth_H295R-HTRF_384WELL_ESTRADIOL: CCTE's H295R-HTRF Assay Evaluation of Estradiol Concentration, Deisenroth Lab (AID 2284361); details: actives raise or lower the signal
# Outline: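 Estradiol secreted into medium by H295R adrenocortical cells, quantified by HTRF after 48 h dosing over a nine-point 0.001 - 100 uM final range; gain or loss versus DMSO. Parallel ATP-luminescence viability readout; n=5 experiments.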
# [2] = CCTE_Deisenroth_H295R-HTRF_384WELL_TESTOSTERONE: CCTE's H295R-HTRF Assay Evaluation of Testosterone Concentration, Deisenroth Lab (AID 2284373); details: actives raise or lower the signal
# Method: CCTE_Deisenroth_H295R-HTRF_384WELL assay is a cell-based, multiplex-readout assay that uses H295R, a human adrenocortical carcinoma cell line, with measurements taken at 48 hours after chemical dosing in a 384-well microplateCCTE_Deisenroth_H295R-HTRF_384WELL_TESTOSTERONE is one of 3 assay components calculated in the CCTE_Deisenroth_H295R-HTRF_384WELL assay (2 hormones and 1 viability components). It is designed to make measurements of hormone induction, a form of inducible reporter, as detected with Homogenous Time Resolved Fluorescence immunoassay technology.This assay endpoint, CCTE_Deisenroth_H295R-HTRF_384WELL_TESTOSTERONE, was analyzed with bidirectional fitting relative to DMSO as the negative control and baseline of activity. Using a type of inducible reporter, gain or loss-of-signal activity using Homogenous Time Resolved Fluorescence technology was used to understand synthesis of testosterone in the H295R cell line at 48hr of chemical exposure. To generalize the intended target to other relatable targets, this assay endpoint is annotated to the steroid hormone intended target family, where the subfamily is androgens.
# Standard operating procedures for the cell culture medium, maintenance, expansion, and cryopreservation of the NCI-H295R adrenocortical carcinoma adherent cell line were adopted directly from guideline specifications7,13. The assay workflow follows a three-day protocol consistent with the paradigm defined in OECD TG 456 and U.S. EPA OCSPP Guideline 890.1550. On day 0, cells are plated in 384-well microplates and acclimated for 24 hours. On Day 1, test chemicals are dispensed into separate 384-well microplates in a nine-point 2X dilution series (0.002 - 200 uM). Without aspirating the growth medium on the assay plates, test chemical suspension is dispensed to achieve a final 1X nominal concentration. Each chemical is run in technical triplicate at a final dilution series of 0.001 - 100 uM. On Day 3, following a 48-hour incubation period with test chemical, the conditioned medium samples are collected and transferred to 384-well sample storage plates. HTRF direct immunoassay technology is employed to detect E2 and T analytes in H295R conditioned medium. HTRF assays for E2 and T are performed with matched conditioned medium samples according to the manufacturer's protocol. Fluorescent endpoint measurements are conducted with a microplate reader equipped with an HTRF-compatible filter set (ex: 320 (10) […]; em: 620 (10) and 665 (10) nM). A multiplexed cell viability assay is implemented on the same plates used for chemical testing using the Promega CellTiter-Glo 2.0 assay. In this homogenous assay format, cells are lysed in the presence of a thermostable luciferase to generate a luminescent signal that is directly proportional to the amount of ATP present, providing an indirect indication of cytotoxicity in the sample. After collecting conditioned medium samples on Day 3, the viability assay is immediately performed and luminescence readings measured on a microplate reader. A total of five experimental replicates is conducted for each chemical (n=5).
# [3] = CCTE_Deisenroth_H295R-HTRF_384WELL_CTOX: Cytotoxicity Assessment in CCTE's H295R-HTRF Assay, Deisenroth Lab (AID 2284380; active means hit-call score of the fitted dose curve at least 0.9, where 1 is the maximum)
# Outline: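 Luminescent ATP viability readout (CellTiter-Glo 2.0), multiplexed on plates used for hormone sampling, after 48 h chemical exposure. Human H295R cells; final concentrations 0.001–100 uM in nine steps, technical triplicates, five experiments; DMSO baseline.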
# TTR (gene 7276) = test: CCTE_GLTED_hTTR_0.125uM: CCTE's human Transthyretin (hTTR) Inhibition Assay, with 0.125uM TTR, Great Lakes Toxicology and Ecology Division (GLTED) Lab (AID 2284431);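 further: hits lower the fluorescence signal relative to DMSO baseline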
# Outline: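 Cell-free displacement of the fluorescent probe ANSA from human TTR (0.125uM) after 2 h incubation with test chemical. Fluorescence read at 380 nm excitation/475 nm emission; loss of signal fitted relative to DMSO baseline.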
# [4] = test system: SRY-box transcription factor 17 (SOX17) Protein Expression, Deisenroth Lab, SOX17 (gene 64321); test: CCTE_Deisenroth_DEVTOX-GLR_Endo_SOX17: CCTE's DevTox GLR-Endo Assay Evaluation of SRY-box transcription factor 17 (SOX17) Protein Expression, Deisenroth Lab (AID 2284413)
# Outline: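 Fluorescent microscopy of a SOX17 reporter in RUES2-GLR pluripotent cells scored endoderm differentiation after 48 h and two 24-h-spaced exposures. Values are percent change in SOX17+ population against 0.2% DMSO, n=4 experimental replicates.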
# [5] = test system: Brachyury (BRA) Protein Expression, TBXT (gene 6862); test: CCTE_Deisenroth_DEVTOX-GLR_Endo_BRA: CCTE's DevTox GLR-Endo Assay Evaluation of Brachyury (BRA) Protein Expression, Deisenroth Lab (AID 2284417)
# Outline: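 RUES2-GLR human pluripotent cells, seeded 24 h, then differentiated 48 h in defined media with two chemical exposures 24 h apart (10-point series, 1 nM - 200 uM). Fixed, nuclear-stained, imaged; endpoint is percent BRA+ cells minus 0.2% DMSO control.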
# [6] = CCTE_Deisenroth_DEVTOX-GLR_Endo_CellCount: Viability Assessment in CCTE's DevTox GLR-Endo Assay, Deisenroth Lab (AID 2284420)
# Outline: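 RUES2-GLR human pluripotent cells seeded 24 h, then differentiated 48 h with two chemical exposures at 24 h intervals (10-point, 1 nM - 200 uM). Fixed, nuclear-stained, imaged; nuclei counts give % change in cell count versus 0.2% DMSO.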
# [7] = test system: SRY-box transcription factor 2 (SOX2) Protein Expression, Deisenroth Lab, SOX2 (gene 6657); test: CCTE_Deisenroth_DEVTOX-GLR_Pluri_SOX2: CCTE's DevTox GLR-Pluri Assay Evaluation of SRY-box transcription factor 2 (SOX2) Protein Expression, Deisenroth Lab (AID 2284428)
# Outline: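 Human pluripotent RUES2-GLR cells were seeded 24 h, then differentiated 48 h in defined media with two chemical doses at 24-h intervals (10-point, 1 nM–200 uM). Nuclear-stained cells were imaged; SOX2+ cells/cell count gave percent change versus 0.2% DMSO control.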
# [8] = test system: Brachyury (BRA) Protein Expression, Deisenroth Lab, TBXT (gene 6862); test: CCTE_Deisenroth_DEVTOX-GLR_Pluri_BRA: CCTE's DevTox GLR-Pluri Assay Evaluation of Brachyury (BRA) Protein Expression, Deisenroth Lab (AID 2284429; active means hit-call score of the fitted dose curve at least 0.9, where 1 is the maximum)
# Outline: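 Mesoderm readout after 48 h differentiation of human RUES2-GLR cells, dosed twice (24-h intervals) at 1 nM - 200 uM. BRA+ frequency from fluorescence imaging of fixed, nuclear-stained cells, DMSO-corrected.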
# [9] = CCTE_Deisenroth_DEVTOX-GLR_Pluri_CellCount: Viability Assessment in CCTE's DevTox GLR-Pluri Assay Evaluation of Total Cell Counts, Deisenroth Lab (AID 2284430)
# Method: CCTE_Deisenroth_DEVTOX-GLR_Pluri assay is a cell-based, multiplex-readout assay that uses RUES2-GLR, a human pluripotent cell line, with measurements taken at 48 hours after chemical dosing in a 384-well microplateCCTE_Deisenroth_DEVTOX-GLR_Pluri_CellCount is 1 of 4 assay components calculated from the CCTE_Deisenroth_DEVTOX-GLR_Pluri assay and it measures cell count. Using fluorescent nuclei staining, gain-of-signal activity can be used to understand changes in cell viability with fluorescent microscopy. It is designed to make measurements of nuclei counts as a surrogate for cell number, as detected with optical fluorescence microscopy by Perkin Elmer Harmony nuclei detection algorithm. To generalize the intended target to other relatable targets, this assay component is annotated to the cell cycle intended target family, where the subfamily is cytotoxicity.Data from the assay component CCTE_Deisenroth_DEVTOX-GLR_Pluri_CellCount was analyzed as 1 assay endpoint. The endpoint the percent change in the cell count relative to the 0.2% DMSO control in the CCTE_Deisenroth_DEVTOX-GLR_Pluri assay. Furthermore, this assay endpoint can be referred to as a primary readout, because this assay has produced multiple assay endpoints where this one serves as a measure of cytotoxicity.
# All assay protocols are aligned to the DevTox GLR-Endo assay workflow. […]
smiles,measurement,setting,value
CCCCNC(=O)n1c(NC(=O)OC)nc2ccccc21,outcome,[1],inactive
same,outcome,[2],inactive
same,AC50,[3],5.92 µM (active)
COC(=O)C(C)Oc1ccc(Oc2ccc(Cl)cc2Cl)cc1 (stereo unspecified),AC50,TTR (gene 7276),1.12 µM (active)
COP(=S)(OC)Oc1nc(Cl)c(Cl)cc1Cl,AC50,TTR (gene 7276),0.274 µM (active)
CCCCC(CC)COC(=O)c1ccccc1C(=O)OCC(CC)CCCC (stereo unspecified),outcome,[1],inactive
same,outcome,[2],inactive
same,outcome,[3],inactive
CCNc1nc(Cl)nc(NC(C)C)n1,AC50,[1],9.8 µM (active)
same,outcome,[2],inactive
same,outcome,[3],inactive
Cc1cc(Cl)ccc1OCC(=O)O,AC50,TTR (gene 7276),22.1 µM (active)
C=CC1(C)OC(=O)N(c2cc(Cl)cc(Cl)c2)C1=O (stereo unspecified),AC50,TTR (gene 7276),1.68 µM (active)
OC(c1ccc(Cl)cc1)(c1cncnc1)c1ccccc1Cl (stereo unspecified),outcome,[1],inactive
same,outcome,[2],inactive
same,outcome,[3],inactive
Cc1ccc(-c2c(Cl)nc(C#N)n2S(=O)(=O)N(C)C)cc1,AC50,TTR (gene 7276),0.0946 µM (active)
O=C(O)COc1nc(Cl)c(Cl)cc1Cl,AC50,TTR (gene 7276),6.69 µM (active)
Fc1ccc(Oc2ccnc3cc(Cl)cc(Cl)c23)cc1,AC50,TTR (gene 7276),2.74 µM (active)
CCCN(CCC)c1c([N+](=O)[O-])cc(S(N)(=O)=O)cc1[N+](=O)[O-],AC50,TTR (gene 7276),9.88 µM (active)
COc1nc(NC(C)C)nc(NC(C)C)n1,AC50,[1],34.6 µM (active)
same,outcome,[2],inactive
same,outcome,[3],inactive
CCON=C(CC)C1=C(O)CC(c2c(C)cc(C)cc2C)CC1=O (stereo unspecified),AC50,TTR (gene 7276),9.92 µM (active)
COC(=O)c1ccccc1C(=O)OC,outcome,[4],inactive
same,outcome,[5],inactive
same,outcome,[6],inactive
same,outcome,[7],inactive
same,outcome,[8],inactive
same,outcome,[9],inactive
Oc1ccccc1-c1ccccc1,AC50,TTR (gene 7276),14.2 µM (active)
